From PubChem BioAssay (NCI)
“And” between values parts separate entries of the source, which are not always exact repeats. Equal entries are not always repeated. About 83,000 compounds went through this panel and 20% of them were active in at least one assay; those are over-represented in the sample as a whole.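 Treatment: one concentration, 48 hours, 96-well format. Scoring: percent growth, with anything below 10 considered active.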 The source made the active and inactive calls.

Test system: MCF7 breast
Test: NCI-60 one-dose screen, 48 h (100 = growth as untreated, 0 = no growth, -100 = all killed)
Conditions: 10 µM unless noted

Question: Which growth does the source give for `CC(C)(C)N/N=C(\C(=O)Nc1ccc([N+](=O)[O-])cc1[N+](=O)[O-])c1nc2ccc([N+](=O)[O-])cc2[nH]c1=O` here?
Answer: Its growth is 56.5% [100 µM] (inactive) and 7.04% [100 µM] (active).

Question: Which growth does the source give for `COc1cc(Nc2ccc3c(c2)CCC3)nc(OC)n1` here?
Answer: Its growth is 22.3% [100 µM] (inactive) and -82.6% [100 µM] (active).

Question: How did the growth turn out when `COc1cc2c(cc1O)Cc1c-2[n+](C)cc2cc(OC)c(OC)cc12` was run?
Answer: The growth was 19.5% [100 µM] (inactive) and 0.687% [100 µM] (active).

Question: How did the growth turn out when `CN(C)CCNc1ccc(NCC[N+](C)(C)Cc2ccc([N+](=O)[O-])cc2)c2c1C(=O)c1ccccc1C2=O` was run?
Answer: The growth was 6.38% [25 µM] (active) and -100% [25 µM] (active).

Question: For `COc1ccc(CC2c3cc(OC)c(OC)c(OC)c3CC[N+]2(C)C)cc1Oc1ccc(CC2c3cc4c(c(OC)c3CCN2C)OCO4)cc1` (configuration not stated), which growth is on record?
Answer: The growth was 69.2% [100 µM] (inactive) and 5.51% [100 µM] (active).

Question: With `Nc1nc(Nc2cc(F)c(Cl)c(F)c2)cc(=O)[nH]1` as the compound, how does the growth read?
Answer: Its growth is 65.9% [100 µM] (inactive) and -23.3% [100 µM] (active).

Question: For `Cc1ccc(/C=N/Nc2cc(C)c3ccccc3n2)s1`, which growth is on record?
Answer: Its growth is -80.7% [100 µM] (active) and -40.2% [100 µM] (active).

Question: `CCC1CC(C)C(O)/C=C/C=C/CC(C)OC(=O)CC(O)C(OC)C1OC1OC(C)CC(O)(C(C)=O)C1O` (configuration not stated) was tested. Which growth did it give?
Answer: Its growth is 32% [100 µM] (inactive) and 5.08% [100 µM] (active).

Question: `CCCCOC(=O)C1CN2C(=NC1(C(F)(F)F)C(F)(F)F)Sc1ccccc12` (configuration not stated) was tested. Which growth did it give?
Answer: Its growth is 6.83% [100 µM] (active) and 25.5% [100 µM] (inactive).

Question: `CCOC(=O)CCC(NC(=O)c1ccc(OCc2nc3cc(C(F)(F)F)ccc3nc2-c2ccccc2)cc1)C(=O)OCC` (configuration not stated) was tested. Which growth did it give?
Answer: The growth was 32% [100 µM] (inactive) and -53% [100 µM] (active).

Question: Which growth does the source give for `CC1(C)CC2(C)OC(=N)C1(C#N)C2(C#N)C#N` (configuration not stated) here?
Answer: Its growth is -56.8% [100 µM] (active) and -71.8% [100 µM] (active).

Question: With `CC(O)c1cc2c(s1)C(=O)c1c(C(C)O)csc1C2=O` (configuration not stated) as the compound, how does the growth read?
Answer: The growth was -78.4% [100 µM] (active) and -81.9% [100 µM] (active).

Question: How did the growth turn out when `CC(C)=CCC/C(C)=C/CC/C(C)=C/CC/C(C)=C/C=C/C=C(\C)CC/C=C(\C)CC/C=C(\C)CCC=C(C)C` was run?
Answer: Its growth is 74.5% [100 µM] (inactive) and 28.2% [100 µM] (inactive).

Question: With `CC(=O)O[C@@H]1C[C@@]2(C)[C@@H]3CC=C4[C@@H](C[C@H](O)C(=O)C4(C)C)[C@]3(C)C(=O)C[C@]2(C)[C@H]1[C@@](C)(O)C(=O)/C=C/C(C)(C)OC(C)=O` as the compound, how does the growth read?
Answer: The growth was -52.5% [100 µM] (active) and -100% [100 µM] (active).

Question: Which growth does the source give for `CC(=O)c1cc2c(s1)C(=O)c1scc(C(C)=O)c1C2=O` here?
Answer: The growth was -68.6% [100 µM] (active) and -79.8% [100 µM] (active).

Question: With `CCCCOC(=O)C1CC[C@H]2[C@@H]3CCc4cc(OC(=O)c5cccc6c(=O)c7ccccc7[nH]c56)ccc4[C@H]3CC[C@]12C` (some centres not stated) as the compound, how does the growth read?
Answer: Its growth is -86.3% [50 µM] (active) and -100% [50 µM] (active).

Question: For `Cc1sccc1C(=S)Nc1ccc(Cl)c(/C=N/OC(C)(C)C)c1`, which growth is on record?
Answer: Its growth is -73.5% [100 µM] (active) and -46.7% [100 µM] (active).

Question: For `N#CC1=C(N)OC(c2cccc([N+](=O)[O-])c2)C1(C#N)C#N` (configuration not stated), which growth is on record?
Answer: The growth was -9.78% [100 µM] (active) and -88.5% [100 µM] (active).

Question: `C=C1C(=O)OC2/C=C(/C)C3(O)OC(C)(CC(OC(=O)C(C)C)C12)CC3OC(C)=O` (configuration not stated) was tested. Which growth did it give?
Answer: The growth was -83.4% [100 µM] (active).

Question: `Oc1ccc(/C=C/c2cc(O)cc3c2C(c2cc(O)cc(O)c2)C(c2ccc(O)c(O)c2)O3)cc1` (configuration not stated) was tested. Which growth did it give?
Answer: Its growth is -7.74% [100 µM] (active) and -48.3% [100 µM] (active).

Question: With `CC(C)(C)c1cc(C2COC(=O)COCC(=O)OCCOCCOCCO2)cc(C(C)(C)C)c1O` (configuration not stated) as the compound, how does the growth read?
Answer: The growth was 64.9% [100 µM] (inactive) and 75.7% [100 µM] (inactive).

Question: With `COC(=O)C(=O)C(C(=O)C(=O)Nc1ccccc1C(=O)OC)c1nc2ccc(C(=O)c3ccccc3)cc2[nH]c1=O` (configuration not stated) as the compound, how does the growth read?
Answer: The growth was 58.7% [100 µM] (inactive) and 7.77% [100 µM] (active).
